Measured values from PubChem BioAssay (EPA / NIEHS).
Inconclusive results are not listed. The source made the active and inactive calls. How the source made its calls: active means hit-call score of the fitted dose curve at least 0.9, where 1 is the maximum; inconclusive means response in the unintended direction; inactive means score below 0.9.

Each compound was assayed against human Sirtuin 1 (SIRT1), SIRT1 (gene 23411) (UniProt Q96EB6) (assay: NVS_ENZ_hSIRT1: NovaScreen (NVS) Enzymatic Assay for human Sirtuin 1 (SIRT1) (AID 2283219)).
Sequence of human Sirtuin 1 (SIRT1), SIRT1 (gene 23411) (Q96EB6 whole entry, looked up): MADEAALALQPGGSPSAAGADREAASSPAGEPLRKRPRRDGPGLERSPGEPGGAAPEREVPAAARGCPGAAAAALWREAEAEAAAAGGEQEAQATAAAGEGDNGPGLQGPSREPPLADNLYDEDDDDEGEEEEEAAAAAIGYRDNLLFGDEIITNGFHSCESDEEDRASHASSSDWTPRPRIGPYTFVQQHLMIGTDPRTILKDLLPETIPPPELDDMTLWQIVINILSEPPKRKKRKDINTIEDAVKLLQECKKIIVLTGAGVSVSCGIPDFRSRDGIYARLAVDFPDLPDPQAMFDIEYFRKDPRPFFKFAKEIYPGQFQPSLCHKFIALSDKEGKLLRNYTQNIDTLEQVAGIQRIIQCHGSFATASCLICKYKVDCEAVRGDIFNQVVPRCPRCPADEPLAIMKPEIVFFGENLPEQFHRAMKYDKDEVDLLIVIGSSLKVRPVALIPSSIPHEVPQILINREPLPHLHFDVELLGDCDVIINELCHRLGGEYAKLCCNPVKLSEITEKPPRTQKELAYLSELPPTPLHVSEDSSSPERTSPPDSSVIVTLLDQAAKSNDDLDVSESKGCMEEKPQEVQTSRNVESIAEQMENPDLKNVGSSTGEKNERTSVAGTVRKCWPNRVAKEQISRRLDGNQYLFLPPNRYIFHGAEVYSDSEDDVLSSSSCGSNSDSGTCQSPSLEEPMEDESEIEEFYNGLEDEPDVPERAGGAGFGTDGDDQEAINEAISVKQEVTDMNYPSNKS
Protocol: NVS_ENZ_hSIRT1 is a biochemical, single-readout assay that uses extracted gene-proteins in a cell-free assay. Measurements were taken 1 hour after chemical dosing in a 384-well plate.NVS_ENZ_hSIRT1 is one of one assay component(s) measured or calculated from the NVS_ENZ_hSIRT1 assay. It is designed to make measurements of enzyme activity, a form of enzyme reporter, as detected with fluorescence intensity signals by Fluorescence and electrophoretic mobility shift technology.Data from the assay component NVS_ENZ_hSIRT1 was analyzed into 1 assay endpoint. This assay endpoint, NVS_ENZ_hSIRT1, was analyzed in the positive analysis fitting direction relative to DMSO as the negative control and baseline of activity. Using a type of enzyme reporter, loss-of-signal activity can be used to understand changes in the enzymatic activity as they relate to the gene SIRT1. Furthermore, this assay endpoint can be referred to as a primary readout, because this assay has produced multiple assay endpoints where this one serves a enzymatic activity function. To generalize the intended target to other relatable targets, this assay endpoint is annotated to the hydrolase intended target family, where the subfamily is protein deacetylase.
Binding assays used specific radioligands (tritiated, iodinated) with non-radioactive competitive displacement ligands in agonist or antagonist protocols (as indicated) and various reference compounds and inhibitors to titrate specific binding to receptors and transporters. Most enzyme assays (CYPs, kinases, phosphatases, proteases, HDACs) used recombinant protein and specific substrates (fluorescence mostly, some colorimetric and radioactive) and inhibitors, followed by a biochemical separation of substrate and product. All assays for the biochemical HTS were initially run in duplicate at a single concentration (10 uM for CYP450 assays and 25 uM for all others). Assay-chemical combinations meeting a pre-defined threshold (e.g., 30% inhibition and other criteria defined below) were then run in singleton concentration-response format with maximum concentration of 20 uM for CYPs and 50 uM for all others. Each assay was run with positive and negative controls, and concurrent controls on every plate. The follow-up (secondary) screen tested active chemical-pairs in concentration series, as well as a few additional assays not tested in the primary screen, some selected negative inactives, and several cases re-run in the concentration series for confirmatory purposes.
In the case of `CC(Cl)(Cl)C(=O)O`, the outcome is reported as “inactive”. With `O=P1(N(CCCl)CCCl)NCCCO1` (stereo not given) the outcome was “inactive”. For `CCOc1ccc(C(C)(C)COCc2cccc(Oc3ccccc3)c2)cc1`, the outcome was “inactive”. In the case of `Cc1ccc([N+](=O)[O-])cc1C`, the outcome is reported as “inactive”. In the case of `CSC(C)(C)C=NO`, the outcome is reported as “inactive”.
